Screening data as filed in PubChem BioAssay.
In the library only some 1.4% were active in any assay of this set; here they are far more common.
MbtI inh: blocks the Mycobacterium tuberculosis siderophore enzyme MbtI; actives 0.89% (n = 100,000); AID 493033; purified MbtI enzyme, fluorescence intensity read-out; inhibition, % (no concentration beside the values); in the data active means inhibition mostly above about 56%, no sharp cut-off; inactive means mostly below about 77%
AID504770: growth inhibitors of E. coli YBA685 in a screen for V. cholerae RctB (chromosome II replication) inhibitors. E. coli YBA685 rctB-dependent plasmid, OD600 growth, 3 h; stronger effect = lower value. z-score (concentration not given with the values). actives 0.27% (n = 130,000); in the data active means z-score below about -2, passing the limit was not always enough
Polio RdRp inh: poliovirus RNA polymerase inhibition | P03300 | poliovirus polymerase elongation, fluorescence polarization; stronger effect = lower value | % elongation, % (compound at 16.7 µg/mL) | actives 0.66% (n = 150,000); in the data active means % elongation below about 90%
MenB inh: Mtb MenB enzyme inhibition | actives 0.43% (n = 100,000) | P9WNP5 | MenB enzyme assay, absorbance read-out | inhibition, % (test concentration not listed); in the data active means inhibition above about 21%, passing the limit was not always enough
Target sequence (P9WNP5 whole entry, looked up): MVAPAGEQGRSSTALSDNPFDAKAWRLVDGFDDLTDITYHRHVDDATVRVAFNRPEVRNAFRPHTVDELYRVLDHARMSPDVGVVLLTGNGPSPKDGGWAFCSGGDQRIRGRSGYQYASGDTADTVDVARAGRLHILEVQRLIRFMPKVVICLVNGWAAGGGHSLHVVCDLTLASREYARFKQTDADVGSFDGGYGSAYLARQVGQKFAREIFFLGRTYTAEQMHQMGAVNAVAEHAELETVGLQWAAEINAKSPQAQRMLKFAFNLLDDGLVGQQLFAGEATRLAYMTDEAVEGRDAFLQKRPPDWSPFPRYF
Numbers stand for hits; . = inactive; / = no result given; ! = a repeat was not active.

SMILES	MbtI inh	AID504770	Polio RdRp inh	MenB inh
O=C1CSC(N2CCOCC2)=N1	.	.	.	.
S=c1[nH]nc(C2COc3ccccc3O2)o1 (stereo unspecified)	73!	.	.	.
CNC(=O)c1ccccc1-c1nc(-c2ccccc2OC)no1	.	.	.	.
CCCc1ccc(OCC(=O)Nc2sc3c(c2C(=O)OC)CCCCC3)cc1	/	/	85	/
O=C(O)c1cc(-c2ccc(F)cc2)on1	/	.	.	47
CCN(CC)C(=O)c1cc(-c2ccc(C)cc2)on1	/	.	.	.
COc1ccc(CC(CN)c2ccccc2)cc1 (stereo unspecified)	.	.	.	36.0
Cc1ccc(/C=C2/NC(=O)N(Cc3ccc(Br)cc3)C2=O)o1	.	.	.	.
CC1=CC(=N/C(C)=N/S(=O)(=O)c2ccc(C)cc2)C=C(C)C1=O	86	.	.	.
CCNC(=O)C(C#N)=C1CCCCCC1	.	.	.	.
Oc1cccc(-c2nc(-c3ccccc3)c3ccccn23)c1	.	.	89	/
COc1cccc(OC(=O)CSc2nnc(-c3cccs3)o2)c1	/	/	90	/
O=C(O)c1coc(=O)c(Br)c1	.	-4.7	/	/
Cn1sc(=O)c2ccc(S(=O)(=O)NCCc3ccncc3)cc21	/	-2.55	/	/
O=C(NCc1ccc(Cl)cc1Cl)c1ccc(Br)o1	.	.	.	/
NC(=O)CSc1nc2cc(S(=O)(=O)N3CCOCC3)ccc2o1	.	.	76	.
O=C(c1ccccc1)N1CCC(O)(c2cccnc2)CC1	.	.	.	.
Cc1ccc(-c2noc(CN(C(=O)CCc3ccccc3)C(C)C)n2)cc1	.	.	.	.
NC(=S)c1ccccn1	.	.	20.0	.
Cc1ccc(C(=O)CCC(=O)O)s1	.	-3.3	.	.
O=C1c2ccccc2C(=O)N1CCc1nn2c(-c3cccnc3)nnc2s1	87	.	.	.
COc1ccc(-c2cc(C)no2)cc1S(=O)(=O)Nc1ccc(C)c(N(C)C)c1	.	.	.	.
C=Cc1ccc2c(ccn2C(C)=O)c1	.	.	.	.
Cc1csc(Nc2ccccc2)n1	72.1	.	.	/
O=c1[nH]c(=S)[nH]nc1-c1ccc(F)c(F)c1	100.5	.	.	.
SMILES	MbtI inh	AID504770	Polio RdRp inh	MenB inh
CC(C)N(Cc1ccccc1)C(=O)COc1ncnc2c1cnn2-c1ccccc1	.	.	.	.
CC(C)c1ccc(-n2c(=O)[nH]c3ccccc3c2=O)cc1	.	.	73	.
CCOC(=O)c1sc2nc(C)c(C)c(C)c2c1N	/	.	/	/
CCOC(=O)c1ccc(NCc2cn[nH]c2-c2ccc(C)cc2)cc1	.	.	.	.
O=C(OCC(=O)N1CCCCCC1)c1c(Cl)cccc1Cl	.	.	.	/
CC(NS(=O)(=O)c1cccc(Cl)c1)C(=O)N(C)C1CCN(C)CC1 (stereo unspecified)	.	-5.3	.	.
O=C(Cn1c(CCCO)nc2ccccc21)N1CCc2ccccc21	96	.	.	.
O=C(Sc1ccc(C(F)(F)F)cn1)c1csc(C2COc3ccccc3O2)n1 (stereo unspecified)	70.7	.	.	.
Cc1cccc(NC(=O)CSCC(=O)Nc2ccc(S(N)(=O)=O)cc2)c1	.	.	.	.
CCc1nc(SC)ncc1C(=O)NCc1ccc(OC)cc1	.	.	.	.
C[N+]1(CCOC(=O)Nc2ccccc2)CCCCC1	.	.	.	.
Cc1ccc(N2NC(=O)CC2=O)cc1C	/	.	.	.
CC1(C)CSC(=NCc2ccccc2)N1C(=O)Cn1[nH]c(=O)c2ccccc2c1=O	.	.	.	.
O=C(O)CON=C1C2CC3CC(C2)CC1C3	.	.	78	.
O=S(=O)(Cc1ccccc1)c1nnnn1-c1ccccc1	.	.	/	/
Cn1c(SCC(=O)NC(=O)Nc2ccccc2F)nc2cc(S(N)(=O)=O)ccc21	96.0	.	85.0	.
CC(C)CCNC(=O)Nc1cn(C)c(=O)c2ccccc12	.	.	.	.
CSc1ccc(CCNC(=O)CCc2c(C)nc3c4cccnc4nn3c2C)cc1	/	/	14	/
CC(NC(=O)c1ccco1)C(c1cccs1)N1CCN(C)CC1 (stereo unspecified)	/	.	/	/
COc1ccc(S(=O)(=O)N2CCC(NC(=O)NC3CCCC3)CC2)cc1	.	.	.	.
Cc1cc(=S)nc(-c2ccccn2)[nH]1	81.3	.	.	.
COc1ccc2c(c1)CCc1sc(/N=C/c3ccc(C)cc3)nc1-2	.	.	.	.
CCCN(Cc1nnc(-c2ccco2)o1)C(=O)c1cccnc1SCc1c(C)noc1C	.	.	89	.
Cc1nc(Cc2nnc(SCc3cc(=O)oc4cc(C)c(C)cc34)o2)cs1	.	.	-2.0	.
O=c1oc(-c2cc3ccccc3s2)ns1	/	.	85	.
SMILES	MbtI inh	AID504770	Polio RdRp inh	MenB inh
Cc1c(C)c2c(=O)n(-c3ccccc3)[nH]c2[nH]c1=O	66	.	/	/
CSc1nc(NC(C)C)nc(N(C)C(N)=O)n1	.	.	.	.
CCS(=O)(=O)c1ccc2oc(Nc3ccc(C(C)C)cc3)nc2c1	.	.	70	.
COc1ccc(-n2nc(C(=O)NCC(=O)NCc3ccccn3)c3ccccc3c2=O)cc1	/	.	/	/
O=C(N/N=C1/CSC(=O)N1Cc1cccs1)c1cccs1	.	.	.	.
O=c1c(=NNc2ccc(S(=O)(=O)N3CCOCC3)cc2)c(=O)c2ccccc12	.	.	.	.
Cc1ccc(-n2c(C)cc(P(=S)(N3CCOCC3)N3CCOCC3)c2C)c(C)c1	68.6	.	.	.
O=C(O)CN1C(=O)Cc2ccccc2C1=O	.	.	24	.
CC(=O)Oc1ccc(-c2ccccc2)cc1	.	.	.	.
CCOc1ccccc1C(=O)Nc1ccccc1	.	.	.	.
CCS(=O)(=O)c1ccc2oc(Nc3cc(C)cc(C)c3)nc2c1	.	.	.	.
N#Cc1c(Nc2ccccc2Cl)s[nH]c1=O	.	.	.	.
CCNC(=O)c1ccc(-c2nc(CS(=O)c3ccc(C)cc3)c(C)o2)cc1 (stereo unspecified)	.	.	.	.
Cc1snnc1C(=O)Oc1ccccc1-c1nnco1	.	.	78	.
COc1cccc(OCC2COS(=O)O2)c1 (stereo unspecified)	.	.	85	.
O=C(NCCc1ccc(O)c(O)c1)C(F)(F)F	85	.	.	/
N#C/C(=C(/O)C(F)(F)F)c1nc2ccccc2s1	/	.	/	/
CCCn1c(SCC(=O)c2cccs2)n[nH]c1=O	64	.	/	.
COc1ccc2c(c1)-c1nc(/N=C/c3ccc(C)o3)sc1CC2	82	.	.	.
Cc1ccc2[nH]cc(CCNS(C)(=O)=O)c2c1	.	.	.	26
O=C(NCc1ccc(-c2ccc(F)cc2F)o1)c1ccccc1	/	.	/	/
CCCN(CCC)CCCNC(=O)c1cc2c(-c3ccc(OC)c(OC)c3)nn(C)c2s1	/	/	83	/
COc1ccc(/C=C/C(=O)Nc2ccccc2)cc1	.	.	.	.
CC(C)Cn1cc(NC(=O)NCc2ccc(Cl)cc2)c2ccccc2c1=O	/	/	.	/
c1ccn2cc(-c3ccc4c(c3)OCCO4)cc2c1	/	.	/	/
O=C(Nc1ccc(Cl)cc1)c1ccccc1	.	.	.	.
CN(C)S(=O)(=O)c1cccc(-c2nnc3n2N=C(c2cccs2)CS3)c1	97	.	76	.
